Experimental findings from the supplement of paper PMC10723795 are described below.

± gives the standard deviation of the averaged measurements.

This test relates to CHON-002. Kind of test: nucleolar normality score relative to DMSO (fraction of DMSO control); RPE1 is a non-cancer human cell line; higher = more normal nucleoli (less nucleolar stress). As to the method:
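Selected screen hits were validated in hTERT lines (BJ5TA, CHON-002, RPE1) and cancer lines (DLD1, HCT116). Cells were immunostained for nucleolin and UBF and the nucleolar normality score was measured per field of view, with 4 fields per drug. Scores are normalized to each cell line's own DMSO control. Dose and time are not stated for this panel.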
`CCc1cnn2c(NCc3ccc[n+]([O-])c3)cc(N3CCCC[C@H]3CCO)nc12` [Dinaciclib] yielded a nucleolar normality score of 0.201 ± 0.018. The figure for `Cc1nc(-c2cn3c(n2)-c2ccc(-c4cnn(C(C)(C)C(N)=O)c4)cc2OCC3)n(C(C)C)n1` [Taselisib] is 0.444 ± 0.044.

Take `CC(C)c1c2cc(-c3ccnc(NC4CCC(NC5CCOCC5)CC4)n3)ccc2nn1C` (configuration not stated): the nucleolar normality score was found to be 0.281 ± 0.015. With `CC(C)C[C@H](NC(=O)[C@H](CCc1ccccc1)NC(=O)CN1CCOCC1)C(=O)N[C@@H](Cc1ccccc1)C(=O)N[C@@H](CC(C)C)C(=O)[C@@]1(C)CO1` [Carfilzomib], the nucleolar normality score was 0.453 ± 0.025. `C=CCNC1=C2C[C@@H](C)C[C@H](OC)[C@H](O)[C@@H](C)/C=C(\C)[C@H](OC(N)=O)[C@@H](OC)/C=C\C=C(/C)C(=O)NC(=CC1=O)C2=O` gave a nucleolar normality score of 0.408 ± 0.035. In turn, `COc1cccc2c1C(=O)c1c(O)c3c(c(O)c1C2=O)C[C@@](O)(C(=O)CO)C[C@@H]3O[C@H]1C[C@H](N)[C@H](O)[C@H](C)O1` [Doxorubicin] returned a nucleolar normality score of 0.182 ± 0.039. For the compound `CN(C)CCNC(=O)c1cccn2c(=O)c3cc4ccccc4cc3nc12`, the nucleolar normality score amounted to 0.0829 ± 0.03. Compound `CC(C)n1nc(-c2ccc3oc(N)nc3c2)c2c(N)ncnc21` [Sapanisertib] returned a nucleolar normality score of 0.4 ± 0.023. Turning to `COC[C@H](NC(=O)c1cnc(C)s1)C(=O)N[C@@H](COC)C(=O)N[C@@H](Cc1ccccc1)C(=O)[C@@]1(C)CO1` [Oprozomib], the nucleolar normality score amounted to 0.548 ± 0.036.

`Cc1cnc(CNC(=O)c2c(=O)c3ccc(N4CCCN(C)CC4)nc3n3c2sc2ccccc23)cn1` gave a nucleolar normality score of 0.487 ± 0.11. For the compound `CN1CC[C@H](c2c(O)cc(O)c3c(=O)cc(-c4ccccc4Cl)oc23)[C@H](O)C1` [Flavopiridol], the nucleolar normality score amounted to 0.181 ± 0.013.

On to `CC(C)c1cc(C(=O)N2Cc3ccc(CN4CCN(C)CC4)cc3C2)c(O)cc1O` [Onalespib], for which the nucleolar normality score came to 0.383 ± 0.023.
